The target in experiment [1] is 5'-AMP-activated protein kinase catalytic subunit alpha-2 (Homo sapiens) (UniProt P54646). The conditions noted are these: at 1 µM.
Experiment [2] concerns the target T1, NUAK family SNF1-like kinase 1 (Homo sapiens) (UniProt O60285).
T1 sequence (whole entry): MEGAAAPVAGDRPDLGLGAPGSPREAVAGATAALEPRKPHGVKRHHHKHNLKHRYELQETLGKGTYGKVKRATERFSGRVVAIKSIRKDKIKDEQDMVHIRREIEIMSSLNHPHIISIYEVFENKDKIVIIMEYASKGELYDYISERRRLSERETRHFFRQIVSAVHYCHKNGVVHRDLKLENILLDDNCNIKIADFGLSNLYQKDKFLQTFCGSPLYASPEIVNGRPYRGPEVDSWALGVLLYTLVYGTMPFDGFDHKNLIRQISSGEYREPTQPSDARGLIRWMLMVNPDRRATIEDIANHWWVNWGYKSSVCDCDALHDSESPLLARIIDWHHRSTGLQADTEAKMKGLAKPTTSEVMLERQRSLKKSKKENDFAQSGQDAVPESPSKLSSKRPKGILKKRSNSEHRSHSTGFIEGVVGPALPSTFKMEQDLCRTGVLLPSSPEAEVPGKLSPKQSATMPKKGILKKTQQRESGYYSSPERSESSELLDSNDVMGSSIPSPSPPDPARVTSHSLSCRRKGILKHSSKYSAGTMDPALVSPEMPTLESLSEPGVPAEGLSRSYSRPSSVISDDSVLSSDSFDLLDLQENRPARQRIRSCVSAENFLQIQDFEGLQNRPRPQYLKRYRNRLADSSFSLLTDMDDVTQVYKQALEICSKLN
The conditions noted are these: at 0.1 µM.

Experiment [3] deals with T1, NUAK family SNF1-like kinase 1 (Homo sapiens). Conditions: at 1 µM.
Experiment [4] deals with T2, Serine/threonine-protein kinase BRSK1 (Homo sapiens) (UniProt Q8TDC3).
T2 sequence (whole entry): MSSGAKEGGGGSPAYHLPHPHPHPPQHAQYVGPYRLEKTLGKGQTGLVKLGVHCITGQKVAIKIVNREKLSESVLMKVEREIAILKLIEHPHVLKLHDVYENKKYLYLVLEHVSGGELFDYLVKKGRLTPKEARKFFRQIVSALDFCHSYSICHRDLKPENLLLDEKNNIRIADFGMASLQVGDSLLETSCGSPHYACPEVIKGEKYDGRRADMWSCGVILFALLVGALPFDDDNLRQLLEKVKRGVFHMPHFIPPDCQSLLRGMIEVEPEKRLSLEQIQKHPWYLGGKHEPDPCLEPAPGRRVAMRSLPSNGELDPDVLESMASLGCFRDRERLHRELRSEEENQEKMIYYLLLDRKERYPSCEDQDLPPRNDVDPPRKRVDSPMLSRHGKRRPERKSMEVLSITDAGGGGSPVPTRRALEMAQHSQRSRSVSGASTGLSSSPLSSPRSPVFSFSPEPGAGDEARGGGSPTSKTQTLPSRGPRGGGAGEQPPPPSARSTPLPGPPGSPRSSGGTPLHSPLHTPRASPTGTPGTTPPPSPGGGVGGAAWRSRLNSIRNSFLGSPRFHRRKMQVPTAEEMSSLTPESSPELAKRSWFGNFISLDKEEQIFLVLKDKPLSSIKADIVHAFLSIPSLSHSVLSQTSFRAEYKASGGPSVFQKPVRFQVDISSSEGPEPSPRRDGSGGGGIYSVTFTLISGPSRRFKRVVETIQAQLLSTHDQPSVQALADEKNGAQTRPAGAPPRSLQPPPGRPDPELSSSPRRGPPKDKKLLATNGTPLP
Conditions: at 0.1 µM.

In experiment [5] the target is T2, Serine/threonine-protein kinase BRSK1 (Homo sapiens). The conditions noted are these: at 1 µM.
The target of experiment [6] is T3, Serine/threonine-protein kinase BRSK2 (Homo sapiens) (UniProt Q8IWQ3).
T3 sequence (whole entry): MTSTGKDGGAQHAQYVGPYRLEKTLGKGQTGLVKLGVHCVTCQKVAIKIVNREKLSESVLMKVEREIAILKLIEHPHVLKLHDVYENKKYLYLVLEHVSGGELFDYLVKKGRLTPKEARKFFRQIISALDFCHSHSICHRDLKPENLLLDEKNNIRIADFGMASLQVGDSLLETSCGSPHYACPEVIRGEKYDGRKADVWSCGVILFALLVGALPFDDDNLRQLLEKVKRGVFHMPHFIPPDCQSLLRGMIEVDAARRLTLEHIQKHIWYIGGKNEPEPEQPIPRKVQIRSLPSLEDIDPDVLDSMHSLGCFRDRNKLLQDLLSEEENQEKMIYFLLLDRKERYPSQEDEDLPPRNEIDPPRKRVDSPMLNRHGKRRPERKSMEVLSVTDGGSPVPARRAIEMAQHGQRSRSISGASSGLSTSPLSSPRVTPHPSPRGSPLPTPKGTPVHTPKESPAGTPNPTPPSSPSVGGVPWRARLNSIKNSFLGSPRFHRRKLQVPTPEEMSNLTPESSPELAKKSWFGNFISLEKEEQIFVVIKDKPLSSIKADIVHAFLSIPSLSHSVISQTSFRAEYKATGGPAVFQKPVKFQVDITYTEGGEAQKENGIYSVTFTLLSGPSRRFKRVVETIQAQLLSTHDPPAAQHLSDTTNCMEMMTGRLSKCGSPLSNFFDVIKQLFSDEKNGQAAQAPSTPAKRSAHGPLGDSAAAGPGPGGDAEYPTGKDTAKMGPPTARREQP
Conditions: at 0.1 µM.

Experiment [7] deals with T3, Serine/threonine-protein kinase BRSK2 (Homo sapiens). The conditions noted are these: at 1 µM.
For experiment [8], the target named is Calcium/calmodulin-dependent protein kinase type 1D (Homo sapiens) (UniProt Q8IU85). The conditions noted are these: at 0.1 µM.
Sequence of Calcium/calmodulin-dependent protein kinase type 1D (Homo sapiens) (Q8IU85 whole entry, looked up): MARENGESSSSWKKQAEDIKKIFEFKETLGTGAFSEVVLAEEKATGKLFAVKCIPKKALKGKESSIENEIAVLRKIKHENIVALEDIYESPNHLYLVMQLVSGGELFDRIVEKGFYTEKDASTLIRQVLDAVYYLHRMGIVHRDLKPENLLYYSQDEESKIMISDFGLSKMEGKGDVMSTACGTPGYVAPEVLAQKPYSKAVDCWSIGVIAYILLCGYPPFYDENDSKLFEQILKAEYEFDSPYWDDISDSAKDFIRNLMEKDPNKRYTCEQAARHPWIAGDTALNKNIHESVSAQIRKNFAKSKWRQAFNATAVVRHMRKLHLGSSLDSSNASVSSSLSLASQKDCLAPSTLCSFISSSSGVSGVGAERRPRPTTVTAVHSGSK
For experiment [9] the target is unchanged. The conditions noted are these: at 1 µM.
The target in experiment [10] is Calcium/calmodulin-dependent protein kinase type II subunit alpha (Homo sapiens) (UniProt Q9UQM7). Conditions: at 0.1 µM.
Sequence of Calcium/calmodulin-dependent protein kinase type II subunit alpha (Homo sapiens) (Q9UQM7 whole entry): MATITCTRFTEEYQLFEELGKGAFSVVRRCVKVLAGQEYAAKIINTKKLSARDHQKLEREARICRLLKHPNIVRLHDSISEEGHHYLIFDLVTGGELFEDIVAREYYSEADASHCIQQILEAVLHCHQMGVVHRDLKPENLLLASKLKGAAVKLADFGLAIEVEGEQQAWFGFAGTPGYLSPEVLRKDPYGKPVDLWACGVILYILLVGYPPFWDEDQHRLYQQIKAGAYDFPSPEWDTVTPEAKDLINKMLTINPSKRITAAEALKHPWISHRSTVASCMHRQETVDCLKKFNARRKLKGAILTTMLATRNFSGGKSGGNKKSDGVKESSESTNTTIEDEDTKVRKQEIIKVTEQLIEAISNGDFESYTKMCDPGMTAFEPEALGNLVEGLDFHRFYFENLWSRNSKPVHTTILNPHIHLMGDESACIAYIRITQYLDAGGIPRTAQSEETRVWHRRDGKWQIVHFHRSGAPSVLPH
Experiment [11] has the same target. The conditions noted are these: at 1 µM.
The target in experiment [12] is Calcium/calmodulin-dependent protein kinase type II subunit delta (Homo sapiens) (UniProt Q13557). The conditions noted are these: at 0.1 µM.
Sequence of Calcium/calmodulin-dependent protein kinase type II subunit delta (Homo sapiens) (Q13557 whole entry): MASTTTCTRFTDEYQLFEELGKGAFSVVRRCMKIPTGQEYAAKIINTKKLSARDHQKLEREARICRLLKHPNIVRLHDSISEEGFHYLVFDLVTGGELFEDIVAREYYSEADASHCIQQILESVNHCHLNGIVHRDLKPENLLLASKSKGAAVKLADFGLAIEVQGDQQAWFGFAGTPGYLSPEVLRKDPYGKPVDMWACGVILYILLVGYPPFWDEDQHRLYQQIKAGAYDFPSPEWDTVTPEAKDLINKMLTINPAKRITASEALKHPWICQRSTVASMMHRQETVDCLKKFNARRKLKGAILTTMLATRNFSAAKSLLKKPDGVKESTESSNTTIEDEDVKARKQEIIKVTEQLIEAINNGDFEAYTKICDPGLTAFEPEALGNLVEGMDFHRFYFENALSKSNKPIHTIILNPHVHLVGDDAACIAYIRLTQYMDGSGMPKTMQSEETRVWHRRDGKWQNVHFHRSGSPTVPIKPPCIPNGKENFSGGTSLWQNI
The target is the same in experiment [13]. Conditions: at 1 µM.
In experiment [14] the target is T4, Calcium/calmodulin-dependent protein kinase type IV (Homo sapiens) (UniProt Q16566).
T4 sequence (whole entry): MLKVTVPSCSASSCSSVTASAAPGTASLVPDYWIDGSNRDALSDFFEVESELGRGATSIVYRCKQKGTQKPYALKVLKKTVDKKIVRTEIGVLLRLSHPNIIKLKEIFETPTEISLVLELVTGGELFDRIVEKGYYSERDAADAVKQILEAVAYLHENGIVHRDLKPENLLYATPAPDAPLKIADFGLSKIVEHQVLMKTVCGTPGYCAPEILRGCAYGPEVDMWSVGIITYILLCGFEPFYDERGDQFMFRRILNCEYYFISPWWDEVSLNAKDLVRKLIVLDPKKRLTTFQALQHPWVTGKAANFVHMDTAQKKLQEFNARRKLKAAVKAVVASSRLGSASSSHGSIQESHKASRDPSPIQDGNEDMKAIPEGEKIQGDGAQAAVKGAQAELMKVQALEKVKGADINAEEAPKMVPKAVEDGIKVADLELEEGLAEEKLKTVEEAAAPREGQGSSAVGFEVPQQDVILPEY
The conditions noted are these: at 0.1 µM.

The target of experiment [15] is T4, Calcium/calmodulin-dependent protein kinase type IV (Homo sapiens). Conditions: at 1 µM.
The target in experiment [16] is T5, Serine/threonine-protein kinase Chk1 (Homo sapiens) (UniProt O14757).
T5 sequence (whole entry): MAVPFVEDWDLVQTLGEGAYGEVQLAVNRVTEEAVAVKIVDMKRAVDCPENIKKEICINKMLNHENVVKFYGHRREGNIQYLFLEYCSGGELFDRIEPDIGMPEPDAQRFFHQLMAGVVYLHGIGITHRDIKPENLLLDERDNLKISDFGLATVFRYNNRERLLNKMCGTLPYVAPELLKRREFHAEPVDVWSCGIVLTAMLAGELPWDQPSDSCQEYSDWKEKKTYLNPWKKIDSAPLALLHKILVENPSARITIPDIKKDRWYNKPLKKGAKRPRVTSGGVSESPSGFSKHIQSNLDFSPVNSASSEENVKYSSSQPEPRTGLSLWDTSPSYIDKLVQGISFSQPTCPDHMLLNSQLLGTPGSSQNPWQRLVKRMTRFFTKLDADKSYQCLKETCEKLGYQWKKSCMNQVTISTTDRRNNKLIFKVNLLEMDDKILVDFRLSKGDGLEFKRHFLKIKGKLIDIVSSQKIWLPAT
The conditions noted are these: at 0.1 µM.

Experiment [17] deals with T5, Serine/threonine-protein kinase Chk1 (Homo sapiens). Conditions: at 1 µM.
Experiment [18] has as its target Serine/threonine-protein kinase Chk2 (Homo sapiens) (UniProt O96017). The conditions noted are these: at 0.1 µM.
The target is the same in experiment [19]. The conditions noted are these: at 1 µM.
In experiment [20] the target is Death-associated protein kinase 1 (Homo sapiens) (UniProt P53355). The conditions noted are these: at 0.1 µM.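 Note: reported figure is the mean inhibition of DAPK1.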
Sequence of Death-associated protein kinase 1 (Homo sapiens) (P53355 whole entry, looked up): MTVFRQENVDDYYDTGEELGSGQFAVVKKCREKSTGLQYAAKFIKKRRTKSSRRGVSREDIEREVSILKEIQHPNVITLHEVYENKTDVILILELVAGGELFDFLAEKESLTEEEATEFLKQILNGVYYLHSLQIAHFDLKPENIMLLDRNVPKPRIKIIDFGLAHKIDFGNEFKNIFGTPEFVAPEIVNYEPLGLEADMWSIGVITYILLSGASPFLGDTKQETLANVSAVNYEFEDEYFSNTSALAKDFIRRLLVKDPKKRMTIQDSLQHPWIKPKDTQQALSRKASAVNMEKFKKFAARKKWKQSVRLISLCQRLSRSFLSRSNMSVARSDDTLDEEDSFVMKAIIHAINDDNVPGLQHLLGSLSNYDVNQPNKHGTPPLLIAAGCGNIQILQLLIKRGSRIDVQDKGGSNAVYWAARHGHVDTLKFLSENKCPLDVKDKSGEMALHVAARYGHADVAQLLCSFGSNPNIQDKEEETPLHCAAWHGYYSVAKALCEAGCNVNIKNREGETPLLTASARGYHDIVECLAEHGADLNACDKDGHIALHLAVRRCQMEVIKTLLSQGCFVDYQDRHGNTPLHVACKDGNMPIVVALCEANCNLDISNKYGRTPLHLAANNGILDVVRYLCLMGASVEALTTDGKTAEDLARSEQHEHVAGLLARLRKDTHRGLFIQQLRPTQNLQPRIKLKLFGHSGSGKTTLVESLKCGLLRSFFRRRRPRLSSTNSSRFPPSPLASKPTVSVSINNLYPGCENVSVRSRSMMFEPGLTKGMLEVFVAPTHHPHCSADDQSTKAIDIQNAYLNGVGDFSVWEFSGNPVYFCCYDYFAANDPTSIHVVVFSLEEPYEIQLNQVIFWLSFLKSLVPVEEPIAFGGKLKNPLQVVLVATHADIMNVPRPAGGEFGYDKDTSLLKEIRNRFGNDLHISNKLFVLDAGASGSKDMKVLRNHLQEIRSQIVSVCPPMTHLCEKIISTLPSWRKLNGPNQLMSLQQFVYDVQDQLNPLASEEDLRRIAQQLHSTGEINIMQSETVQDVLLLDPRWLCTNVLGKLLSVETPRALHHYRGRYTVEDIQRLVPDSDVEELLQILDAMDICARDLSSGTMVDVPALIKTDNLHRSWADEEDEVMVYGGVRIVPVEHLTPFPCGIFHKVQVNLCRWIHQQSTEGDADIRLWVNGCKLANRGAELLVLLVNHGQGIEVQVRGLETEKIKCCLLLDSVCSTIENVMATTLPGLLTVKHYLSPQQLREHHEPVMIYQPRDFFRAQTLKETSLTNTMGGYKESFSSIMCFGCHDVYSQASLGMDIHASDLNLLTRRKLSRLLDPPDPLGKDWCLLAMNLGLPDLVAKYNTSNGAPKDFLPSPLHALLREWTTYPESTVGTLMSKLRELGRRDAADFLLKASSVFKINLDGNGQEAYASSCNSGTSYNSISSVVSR

The structures appear in SMILES notation.

The values below come from ChEMBL document CHEMBL1961873, “Compounds: GSK PKIS; Assays: Nanosyn kinase panel” (2012).

By inhibition is commonly meant the change of the read-out against control, counted positive when it falls.

Sequence of Serine/threonine-protein kinase Chk2 (Homo sapiens) (O96017 whole entry): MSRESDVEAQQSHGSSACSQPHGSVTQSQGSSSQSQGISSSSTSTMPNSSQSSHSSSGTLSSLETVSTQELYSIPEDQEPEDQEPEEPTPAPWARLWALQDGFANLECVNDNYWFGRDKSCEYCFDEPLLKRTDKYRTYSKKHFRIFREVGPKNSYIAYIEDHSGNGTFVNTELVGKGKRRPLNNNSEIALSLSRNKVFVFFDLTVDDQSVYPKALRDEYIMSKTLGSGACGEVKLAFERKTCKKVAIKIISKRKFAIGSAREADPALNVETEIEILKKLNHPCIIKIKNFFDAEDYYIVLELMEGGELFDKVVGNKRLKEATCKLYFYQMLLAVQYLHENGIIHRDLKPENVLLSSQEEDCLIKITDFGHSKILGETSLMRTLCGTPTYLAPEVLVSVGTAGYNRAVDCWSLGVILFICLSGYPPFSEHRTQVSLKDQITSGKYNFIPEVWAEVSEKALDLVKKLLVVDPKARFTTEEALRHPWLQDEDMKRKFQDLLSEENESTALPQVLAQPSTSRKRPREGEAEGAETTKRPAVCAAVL
Sequence of 5'-AMP-activated protein kinase catalytic subunit alpha-2 (Homo sapiens) (P54646 whole entry, looked up): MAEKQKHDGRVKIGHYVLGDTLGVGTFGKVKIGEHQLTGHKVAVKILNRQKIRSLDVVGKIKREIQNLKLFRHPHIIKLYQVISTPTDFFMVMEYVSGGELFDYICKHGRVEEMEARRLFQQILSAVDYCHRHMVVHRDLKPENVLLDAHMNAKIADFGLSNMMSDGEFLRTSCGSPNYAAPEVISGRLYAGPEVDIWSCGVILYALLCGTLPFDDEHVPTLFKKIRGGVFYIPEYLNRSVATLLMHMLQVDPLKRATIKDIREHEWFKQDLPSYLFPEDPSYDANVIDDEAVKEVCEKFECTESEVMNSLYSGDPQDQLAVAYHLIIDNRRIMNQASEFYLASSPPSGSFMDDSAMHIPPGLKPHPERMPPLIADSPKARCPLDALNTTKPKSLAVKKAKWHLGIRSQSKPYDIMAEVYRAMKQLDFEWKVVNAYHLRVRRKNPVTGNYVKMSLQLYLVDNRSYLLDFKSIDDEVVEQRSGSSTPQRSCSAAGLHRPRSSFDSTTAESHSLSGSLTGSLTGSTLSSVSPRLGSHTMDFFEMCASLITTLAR

As for `Fc1ccc(-c2ncn(C3CCNCC3)c2-c2ccnc(Oc3ccccc3)n2)cc1`, the inhibition in [1] is -1.95%; in [2], -1.26%; in experiment [3] it was 2.38%; in experiment [4], -0.19%; in experiment [5] it was -0.55%; in [6], 0.01%. In addition, the inhibition in [7] was 2.57%; in experiment [8], -1.05%; in experiment [9] it was 0.14%; in experiment [10], -0.23%; in experiment [11], -2.16%; in experiment [12] it was 1.37%. Besides, the inhibition is 2.5% in experiment [13]; -1.82% in experiment [14]; -2.43% in experiment [15]; -1.72% in [16]; 0.04% in [17]; 1.16% in experiment [18]. The results for the inhibition in experiment [19] and in experiment [20] were 1.46% and -0.62%, respectively.
Turning to `NS(=O)(=O)c1ccc(-c2ccc3c(NC(=O)C4CC4)n[nH]c3c2)cc1`, the inhibition in experiment [1] is 5.62%; in [2], 3.06%; in [3], 8.32%; in experiment [4], 3.64%; in [5] it was 6.53%; in [6] it was 4.08%. The inhibition is 7.2% in experiment [7]; -1.85% in experiment [8]; 0.84% in [9]; 3.17% in experiment [10]; 3.21% in experiment [11]; 2.57% in experiment [12]. The inhibition in experiment [13] was determined as 3.65%; in experiment [14] it was 0.18%; in [15], 0.35%; in experiment [16] it was 1.61%; in [17], 4.16%; in experiment [18], 1.56%. The figures for the inhibition in [19] and in experiment [20] were 2.29% and 3.27%, respectively.
Consider `Nc1nonc1-c1nc2cnccc2n1C1CCCCC1`, for which the inhibition in experiment [1] was 3.46%; in experiment [2] it was 0.83%; in experiment [3], 6.7%; in [4] it was -0.55%; in experiment [5], 4.25%; in experiment [6], 0.61%. Besides, the inhibition in experiment [7] is 6.14%; in [8], 0.69%; in [9], 1.22%; in experiment [10] it was -2.67%; in experiment [11] it was 0.68%; in experiment [12] it was -1.42%. In addition, the inhibition in [13] is 4.05%; in experiment [14], 1.07%; in [15] it was 1.19%; in experiment [16], -0.67%; in experiment [17], 1.88%; in [18], -2%. Further, the inhibition in experiment [19] is -1.47%; in experiment [20], -1.34%.
